Measurements published in PubChem BioAssay (EPA / NIEHS).
Activity calls are given as the source filed them. Rule for the calls: active = hit-call score of the fitted dose curve at least 0.9, where 1 is the maximum; inactive = score below 0.9.

test: ATG_EGR_CIS: Attagene CIS-FACTORIAL HepG2 Assay for human Early Growth Response 1 (EGR1) (AID 2282938); conditions: HepG2 Attagene CIS-FACTORIAL EGR reporter mRNA; actives raise or lower the signal
How it was run: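 Transient transfection of human HepG2 with multiple cis-regulated reporter units, chemical exposure 24 h, total RNA isolated. Reverse transcription, PCR, fluorescent labelling and capillary electrophoresis quantify reporter transcripts; activity fitted bidirectionally against DMSO.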

| Structure (SMILES) | outcome |
| --- | --- |
| CO[Si](CCCn1c(=O)n(CCC[Si](OC)(OC)OC)c(=O)n(CCC[Si](OC)(OC)OC)c1=O)(OC)OC | inactive |
| Nc1cc(N)cc(C(=O)O)c1 | inactive |
| CCCC(=O)OCCC(C)CCC=C(C)C (stereo not given) | inactive |
| O=C(O)c1cccc(C(F)(F)F)c1 | inactive |
| CC[Si](OC(C)=O)(OC(C)=O)OC(C)=O | inactive |
| O=S(=O)(O)NC1CCCCC1 | inactive |
| CCCCCCCCC=O | inactive |
| CCCCOCCOCCSC#N | inactive |
| CCCCCCCCCCCCSC | inactive |
| CN1[C@@H]2CC(OC(=O)[C@H](CO)c3ccccc3)C[C@H]1[C@@H]1O[C@@H]12 (stereo not given in full) | inactive |
| O=C(O)C[C@H](O)C[C@H](O)/C=C/c1c(C2CC2)nc2ccccc2c1-c1ccc(F)cc1 | inactive |
| CCn1c2ccccc2c2cc(N)ccc21 | inactive |
| COc1cccc(OC)c1 | inactive |
| CCC(=O)OCc1ccccc1 | inactive |
| O=[N+]([O-])c1ccc(C=Cc2ccc([N+](=O)[O-])cc2S(=O)(=O)O)c(S(=O)(=O)O)c1 | inactive |
| CC(C)C1CCC(O)CC1 (stereo not given) | inactive |
| CC(=O)O[C@H](CC(=O)[O-])C[N+](C)(C)C | inactive |
| C=C(C)C(=O)OCCOC(=O)CC(C)=O | inactive |
| O=C=NC1CCC(CC2CCC(N=C=O)CC2)CC1 (stereo not given) | inactive |
| O=c1cc(-c2ccccc2)oc2cc(O)cc(O)c12 | inactive |
| O=c1[nH]nnc2ccccc12 | inactive |
| OCCOc1cccc(OCCO)c1 | inactive |

test: ATG_M_19_CIS: Attagene CIS-FACTORIAL HepG2 Assay for M19 Transcription Factor (Internal Marker) (AID 2282939); conditions: HepG2 Attagene CIS-FACTORIAL M19 internal marker reporter; actives raise or lower the signal
How it was run: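 Signals come from fluorescence of labelled reporter-specific PCR fragments resolved by capillary electrophoresis, following 24 h treatment of HepG2 cells transfected with cis-promoter reporter units; activity was fitted in both directions relative to DMSO.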

| Structure (SMILES) | outcome | AC50 |
| --- | --- | --- |
| CO[Si](C)(OC)c1ccccc1 | inactive | – |
| COc1ccc(OC)c(OC)c1 | inactive | – |
| CN(C)CCOCCN(C)C | inactive | – |
| CC(=O)O[C@]1(C(C)=O)CC[C@H]2[C@@H]3C[C@H](C)C4=CC(=O)CC[C@]4(C)[C@H]3CC[C@@]21C | inactive | – |
| CCc1ccc(C=O)cc1 | inactive | – |
| O=C(O)c1cn(-c2ccc(F)cc2)c2cc(N3CCNCC3)c(F)cc2c1=O | inactive | – |
| c1ccc2c(c1)c1cccc3ccc4cccc2c4c31 | inactive | – |
| Cc1ccc(C=O)cc1 | inactive | – |
| Cc1cccc(C)c1[N+](=O)[O-] | inactive | – |
| CCCCCCCCCCCCOCCO | inactive | – |
| Clc1sc(Cl)c(Cl)c1Cl | inactive | – |
| NC(N)=NC(=O)c1nc(Cl)c(N)nc1N | inactive | – |
| O=c1[nH]c(=O)n([C@H]2CCCO2)cc1F | inactive | – |
| CCC(O)CO (stereo not given) | inactive | – |
| CO[Si](CCCn1c(=O)n(CCC[Si](OC)(OC)OC)c(=O)n(CCC[Si](OC)(OC)OC)c1=O)(OC)OC | inactive | – |
| Nc1cc(N)cc(C(=O)O)c1 | inactive | – |
| CCCC(=O)OCCC(C)CCC=C(C)C (stereo not given) | inactive | – |

| Structure (SMILES) | outcome | AC50 |
| --- | --- | --- |
| O=C(O)c1cccc(C(F)(F)F)c1 | inactive | – |
| CC[Si](OC(C)=O)(OC(C)=O)OC(C)=O | inactive | – |
| CCCCCCCCC=O | inactive | – |
| CCCCOCCOCCSC#N | inactive | – |
| CCCCCCCCCCCCSC | inactive | – |
| CN1[C@@H]2CC(OC(=O)[C@H](CO)c3ccccc3)C[C@H]1[C@@H]1O[C@@H]12 (stereo not given in full) | inactive | – |
| O=C(O)C[C@H](O)C[C@H](O)/C=C/c1c(C2CC2)nc2ccccc2c1-c1ccc(F)cc1 | inactive | – |
| CCn1c2ccccc2c2cc(N)ccc21 | inactive | – |
| COc1cccc(OC)c1 | inactive | – |
| CCC(=O)OCc1ccccc1 | inactive | – |
| CC(C)C1CCC(O)CC1 (stereo not given) | inactive | – |
| CC(=O)O[C@H](CC(=O)[O-])C[N+](C)(C)C | inactive | – |
| C=C(C)C(=O)OCCOC(=O)CC(C)=O | inactive | – |
| O=C=NC1CCC(CC2CCC(N=C=O)CC2)CC1 (stereo not given) | – | 100 µM (active) |
| O=c1cc(-c2ccccc2)oc2cc(O)cc(O)c12 | inactive | – |
| O=c1[nH]nnc2ccccc12 | inactive | – |
